Laboratory results: the supplement of paper PMC6555819

Tests used:
Experiment in all cases: PBM binding z-score (relative to random genomic background probes); higher = stronger binding; sequences stand for … in GC…GCGATTGACAGCGTAGAATGAAGG
[1] = tested on: PPARg:RXRa DBDmut IVT, anti-RXR (DBD mutation: RXRa K156A/R161A, NR concentration 270 nM, RXRa partner concentration 90 nM)
How it was run: (§1)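 Ligand-free nuclear receptor dimers were applied to custom Agilent 4×180K protein-binding microarrays whose double-stranded probes carried direct-repeat seeds, single-nucleotide variants, half-site ablations and random human genomic background sequences in 34-nt variable regions. Incubation lasted 1 h. Binding z-scores were computed against the random background probes from regression-normalized fluorescence.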

[2] = tested on: PPARg:RXRa IVT, anti-PPARg (NR concentration 270 nM, RXRa partner concentration 90 nM)
How it was run: as §1

[3] = tested on: PPARg DBDmut:RXRa IVT, anti-PPARg (DBD mutation: PPARg1 K132A/R137A, NR concentration 270 nM, RXRa partner concentration 90 nM)
How it was run: as §1

[4] = tested on: PPARg DBDmut IVT, anti-PPARg (DBD mutation: PPARg1 K132A/R137A, NR concentration 270 nM)
How it was run: as §1

[5] = tested on: PPARg homodimer (NR concentration 180 nM)
How it was run: as §1

[6] = tested on: PXR:RXRa (NR concentration 270 nM, RXRa partner concentration 90 nM)
How it was run: as §1

[7] = tested on: PXR homodimer (NR concentration 270 nM)
How it was run: as §1

[8] = tested on: RARa:RXR (NR concentration 270 nM, RXRa partner concentration 90 nM)
How it was run: as §1

[9] = tested on: RARa homodimer (NR concentration 270 nM)
How it was run: as §1

[10] = tested on: RARb:RXRa (NR concentration 270 nM, RXRa partner concentration 90 nM)
How it was run: as §1

Sequence	PBM binding z-score [1]	PBM binding z-score [2]	PBM binding z-score [3]	PBM binding z-score [4]	PBM binding z-score [5]	PBM binding z-score [6]	PBM binding z-score [7]	PBM binding z-score [8]	PBM binding z-score [9]	PBM binding z-score [10]
AGTAGTTGGTCAGCTGAGGTCACACACAATTCGG	1.18	2.65	0.554	0.308	3.34	5.41	2.54	4.6	1.53	3.63
TTACCAAGGTGAATGGTCGTTGATGCACGCCTTG	2.03	2.67	0.334	0.253	0.0353	0.0282	-0.612	0.364	0.953	1.46
TCTCGGAGGACACGAAAGGTCAGAGCCCGACATC	1.33	1.82	-0.244	-0.279	3.83	3.99	0.732	4.46	1.38	4.29
ATCTCTAGGTAAAAGTTCGGTGAATCCCGAGGAT	2.29	2.74	1.06	1.26	0.445	0.402	0.883	0.471	0.857	0.906
TCTTGTAGATCAGCAGGTTAAGTAAGCTGGCCAA	1.65	0.766	-0.114	-0.0421	0.0118	0.266	-0.355	0.553	-0.134	0.298
CGTCCAAGGTCAATGCTAGGTCAGTAAAAGCATT	3.36	4.08	0.0708	-0.363	5.6	4.82	1.32	6.12	1.53	5.32
CCTACTGGGGCATCAGGTCATTGATATCAACGTT	5.37	6.32	1.29	0.377	2.41	1.8	0.7	2.41	0.207	2.36
TTACCAAGGTGAAGGTCGTTGAACCCTCTGTAGA	1.76	3.38	0.136	0.367	0.968	3.18	0.277	3.4	-0.283	2.4
GCATATCGGTAATACAAGGTGAAAGTCCGATTGT	0.472	0.945	0.308	0.208	0.544	0.155	0.188	0.793	0.00157	0.541
CTCGAAAGGTCGTGCTCAGGCGAGTATACCAAAC	0.449	1.53	0.141	-0.559	0.928	2.68	-0.312	3.16	-0.0786	3.98
AATACAGGGTCATCGTAGCCCAGAGTACGCACAG	3.35	5.25	2.19	2.43	2.47	4.07	0.552	4.59	0.855	4.29
GGAACGAGGGCAAAGTTGATAGCTTCTGTCGACG	4.1	4.11	0.574	0.0846	0.712	0.96	0.104	1.34	-0.449	2.14
AGTCAAAGTTCAGGAGGAGGTAACGTAAAGCACG	-0.11	2.24	0.683	1.05	2.81	3.09	1.96	3.17	1.91	4.57
CCAGACAGGTGAAAGGTATCTCAGTCTGGTACGC	2.04	1.9	0.166	-0.382	0.656	0.00827	-0.341	0.664	-0.422	0.68
TAGCCTAGGTCATCGGCCAGTATACCACGCGAAC	1.44	2.98	1.05	0.00127	1.6	1.62	-0.365	2.58	-0.512	3.75
CGAACGAGGGCGTGAGTTGATAGCAAATGCCGAT	0.665	0.126	-0.548	-1.21	-0.313	-0.163	-0.37	-0.268	-0.533	0.442
CCGACTGGTGCAAGGTTACCATAACGCACAGCCA	-0.528	-0.0659	-0.402	-0.928	0.54	0.357	-0.288	0.554	0.0426	0.894
GATACAGGGTCACGGCCAGAGTACGCGTATTGAT	4.17	5.49	1.11	0.362	2.36	4.75	0.0972	6.41	0.744	4.89
AGTCAAAGATCATCTAGGTAACGTAAGATATGCT	0.742	2.23	0.348	0.62	-0.382	-0.211	-0.246	0.277	0.136	0.0858
CATACAGGGTCAGCTAGACCAGAGTAGGGACGGC	1.02	2.59	1.26	0.0987	1.43	2.03	-0.458	3.16	0.685	4.07
TCTAGCAGGCCAGAGGGTCGCTCAAGAGGTACGG	0.74	-0.213	-1.68	-1.41	-0.918	-0.366	-0.896	-0.208	-1.48	0.463
AGAACGAGGGCAAAGAGTTGATAGCACGGGTGGC	3.36	2.41	0.499	-0.21	0.413	1.77	4.76	0.09	-0.299	2.11
GCGACTGGGGCATCAGCAGGTTACCATAACTTAA	3.62	3.27	0.296	-0.965	0.771	-0.0761	-0.654	0.57	-0.145	0.697
CCTACTTGGCCAAAAAGGTCATTGATGCCGATAA	1.07	1.98	0.866	0.465	4.5	4.93	2.68	5.78	3.1	3.99
